Compound activity from PubChem BioAssay.
DAX1 inh = inhibits human nuclear receptor DAX1; P51843; HEK293 Gal4-DAX1 luciferase reporter, luminescence; inhibition, % at 6.75 µM; 340,000 tested, 0.99% active; AID 504766;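 active = inhibition above the mean over all tested compounds plus 3 SD, cut at about 4.2% in these data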;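 note: 0% = DAX1-transfected cells with DMSO and 100% = empty-vector control cells with DMSO; inhibition shows as a rise in luminescence from relieved DAX1 repression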
Target sequence (P51843 207-470 limits assumed): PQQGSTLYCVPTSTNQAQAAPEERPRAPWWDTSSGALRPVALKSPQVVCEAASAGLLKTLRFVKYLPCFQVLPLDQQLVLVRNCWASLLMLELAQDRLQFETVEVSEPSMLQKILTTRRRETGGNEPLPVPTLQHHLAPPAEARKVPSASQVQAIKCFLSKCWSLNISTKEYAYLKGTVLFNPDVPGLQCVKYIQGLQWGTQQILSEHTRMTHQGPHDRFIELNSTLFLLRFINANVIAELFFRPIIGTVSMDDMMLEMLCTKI
GAA850 FXN act = frataxin GAA850 promoter activation | 360,000 tested, 0.56% active | activation, % at 6 µM | HEK293 lucGAA850 FXN promoter luciferase reporter, 24 h; percent of 10 µM SAHA response;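 active = activation above the average of all compounds screened plus 3 SD, cutoff fixed separately per campaign, cut at about 7.5% in these data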;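 note: 0% = DMSO wells and 100% = 10 µM SAHA wells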
HSP90 inh = blocks HSP90-mediated luciferase refolding in reticulocyte lysate | Rabbit reticulocyte lysate, luciferase refolding luminescence, 3 h | AID 1789 | inhibition, % at 5.6 µM | 290,000 tested, 0.91% active;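 active = inhibition above the screen-wide mean plus 3 SD, computed separately per campaign, cut at about 16% in these data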;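 note: 0% = DMSO wells and 100% = 60 µM geldanamycin wells; inhibitors lower the luminescence because luciferase stays unfolded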
HSF-1 act = increases HSF-1 driven luciferase reporter signal; NIH3T3-HGL HSF-1 luciferase reporter, MG132, 8 h; 100% = twice DMSO control signal; activation, % at 9 µM; 300,000 tested, 1.7% active; AID 504408;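 active = mean replicate activation of at least 50% with a set share of replicates each reaching 50%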;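 note: 0% = median of the neutral control wells and 100% = twice that signal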
HSF1 inhib = HSF1 inhibition; NIH3T3-HGL HSE-luciferase, MG132-induced, luminescence 8 h; active compounds read low; activity change, negative = inhibition, % at 7.5 µM (by protocol); 300,000 tested, 0.77% active; AID 2098;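 active = more than half of replicate wells show activity change below -50%, luminescence cut by over half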;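 note: luciferase reports HSF-1 transcriptional activity via heat shock element; 0% = median of DMSO wells and -100% = zero luminescence signal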
AHR activator = activators of human aryl hydrocarbon receptor; AHR-responsive luciferase reporter cells, luminescence; activation, % at 5 µM; 320,000 tested, 2.5% active; AID 2796; in the data active = activation above about 47%;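 note: 0% = vehicle wells and 100% = reference agonist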
* = called active by the depositor; . = not tested or not shown. An excerpt weighted towards active compounds, which were near 5.9% of everything screened.

SMILES	DAX1 inh	GAA850 FXN act	HSP90 inh	HSF-1 act	HSF1 inhib	AHR activator
O=C(COn1nnc2ccc(S(=O)(=O)N3CCOCC3)cc21)NCc1cccc(Cl)c1	-0.3	-1.0	.	.	.	.
COC(=O)c1ccc(CN2CCN(C3CCCCC3)C(CCO)C2)cc1 (stereo unspecified)	0.7	-0.5	-2.3	-72.3	-64.2*	-1.0
CCn1nnnc1SCC(=O)Nc1ccc(OC)cc1	3.5	1.0	5.7	15.6	0.9	0.9
Cc1ccc(C(=O)OC(C(=O)Nc2ccc(Cl)cc2C(F)(F)F)c2ccccc2)cc1 (stereo unspecified)	-1.3	0.0	-3.2	-16.2	-3.4	-5.1
O=C(Nc1cc2c3c(c1)CC(=O)N3CCC2)c1ccc(F)cc1	1.2	2.5	.	2.2	0.3	47.0*
O=C(NCCc1c[nH]c2ccccc12)c1cncc(Br)c1	-0.4	1.9	-1.1	-8.0	0.5	49.3*
S=c1[nH]cc(Cc2ccccc2)s1	1.4	0.9	9.5	60.4*	26.8	1.5
O=C(N/N=C/CCc1ccccc1)c1ccccc1	1.2	3.1	2.3	76.3*	32.5	3.8
Cc1ccc(NC(=O)c2sc3nc(C)cc(C)c3c2N)cc1	4.2	2.4	-3.1	23.3	13.7	27.4
Cc1cccc(NCC(=O)N/N=C\c2ccccn2)c1	0.2	1.4	-3.4	-0.1	-1.4	37.6
O=C(CNC(=O)c1ccc(Br)o1)Nc1ncccc1O	0.6	1.8	.	-10.0	8.3	2.3
COc1ccccc1NC(=O)c1cc2ccccc2nc1C	-0.3	0.8	4.9	9.2	6.1	57.4*
Cc1nc2cc(N3CCCCC3)c(NC(=O)c3cccnc3)cc2c(=O)n1Cc1ccccc1	-2.1	1.3	3.2	3.3	6.0	49.5*
O=C(/C=C/c1ccc(Cl)c([N+](=O)[O-])c1)NCc1cccnc1	-0.7	-1.6	-0.2	0.5	-7.6	60.2*
Cc1ccc2nc(NC(=O)C3CCCN(S(=O)(=O)c4cnc[nH]4)C3)sc2c1 (stereo unspecified)	6.3*	1.8	-0.5	-1.0	-1.3	20.2
COc1ccccc1NC(=O)c1ccc2nc(C)c(C)nc2c1	-0.8	3.3	2.6	-2.6	-7.6	8.6
CCOC(=O)Nc1ccc2c(c1)N(C(=O)CN1CCN(C)CC1)c1ccccc1CC2	-0.3	0.1	3.0	11.0	-3.1	-2.8
COc1ccc(-c2c(=O)n(OC)c3ccccc3[n+]2[O-])cc1OC	0.3	2.2	5.0	-16.8	-2.8	20.2
Cc1nc(N)nc(COc2ccccc2)n1	8.4*	1.9	1.1	13.2	-1.0	6.3
Cc1ccc(C(c2c(C)nn(-c3ccccc3)c2N)c2c(C)nn(-c3ccccc3)c2N)cc1	-0.6	0.7	-1.0	92.7*	68.0	14.3
CN1CCSc2ccc(C(=O)NCc3ccccc3F)cc21	-0.1	4.5	-3.2	-29.5	-12.0	78.1*
CCC1(C2=CCCCC2)C(=O)NC(=O)N=C1N (stereo unspecified)	0.1	0.6	.	.	.	.
Nc1nc(Nc2cccc3ccccc23)nc(C2CCCC2=O)n1 (stereo unspecified)	.	.	-3.8	53.5*	7.3	8.2
C=C(C)C1CC=C(C)/C(=N/NC(=O)c2cccs2)C1 (stereo unspecified)	4.2	4.7	-6.7	79.7*	36.7	37.9
CCN(CC)c1ccc(C(=C2C=CC(=[N+](CC)CC)C=C2)c2ccccc2)cc1	-6.7	-15.4	.	94.5*	94.5*	.
SMILES	DAX1 inh	GAA850 FXN act	HSP90 inh	HSF-1 act	HSF1 inhib	AHR activator
COCn1c(-c2ccc(OC)cc2)nc2ccccc21	1.5	1.1	2.2	-49.7	-32.6	55.3*
O=C(NC1CCCC1)c1ccc(COc2ccccc2Br)o1	-0.7	0.4	2.6	6.7	5.8	4.6
Cc1[nH]c2ccccc2c1/C=N/Nc1ccccn1	.	.	-2.3	4.6	-3.1	.
Cn1c(=O)cc(SCC(=O)N2CCN(c3ccccn3)CC2)c2ccccc21	0.0	0.5	6.5	38.4	8.6	63.7*
CCC(=O)Nc1nc2c(OC)ccc(C)c2s1	-0.4	1.3	-1.5	-7.2	-1.1	33.8
COc1cc(C(=O)N/N=C(\C)c2ccc(NC(=O)Cc3ccccc3)cc2)ccc1O	1.2	6.8	-3.0	.	.	.
Cc1cc(C(F)(F)Cl)n2ncc(-c3ccccn3)c2n1	2.1	0.9	4.8	-7.2	-2.6	63.6*
O=S1(=O)N=C(N/N=C/c2ccc(Br)o2)c2ccccc21	0.7	1.6	-2.7	4.2	1.5	16.2
Cc1cccc(CN2CCc3c([nH]c4ccccc34)C2CC(C)C)n1 (stereo unspecified)	4.7*	-3.1	-5.2	-2.9	1.7	11.5
Cc1occc1C(=O)Nc1ccc2ccccc2c1	4.4*	0.1	-0.9	41.4	15.4	15.3
CN(CCc1ccccc1)C(=O)c1cc(COc2cccc(C(F)(F)F)c2)on1	-0.2	1.8	0.2	185.7*	106.8	.
N#CC1C(=O)c2ccccc2C1c1ccccc1 (stereo unspecified)	-0.5	2.5	.	.	.	.
COCCNC(=S)N(CCc1c(C)[nH]c2ccc(F)cc12)Cc1ccco1	-2.3	-1.8	-3.6	53.4*	28.6	5.2
O=C(NN1C(=O)C2C(C1=O)C1C=CC2C12CC2)c1cccc(Cl)c1 (stereo unspecified)	5.0*	-0.3	2.9	-2.9	2.0	0.1
Cc1cc(C)nc(N/N=C/c2cn[nH]c2-c2ccccc2)n1	0.0	-0.7	-2.9	22.6	-5.0	67.4*
O=c1c2ccccc2nc(SCc2cc(F)cc3c2OCOC3)n1Cc1ccco1	-0.9	-0.3	-4.2	25.5	3.7	1.1
CCOc1ccc(NC(=O)CSc2nncc(=O)n2N)cc1	0.7	-1.9	1.1	1.8	6.0	1.2
Cc1coc2cc3oc(=O)c(CCC(=O)N4C[C@H]5C[C@@H](C4)c4cccc(=O)n4C5)c(C)c3cc12	2.2	-1.6	-5.1	3.3	-0.8	-1.0
CNc1ncc(C(=O)c2ccc(Br)cc2)s1	1.4	5.4	1.7	39.5	21.6	.
CCN(CC)CCNC(=O)c1cc2c(-c3cccc(OC)c3)nn(C)c2s1	-0.3	1.2	1.4	5.4	-6.0	47.8*
O=C(O/N=C1/CCCc2occc21)c1ccc(Cl)cc1Cl	6.8*	0.0	3.6	12.5	4.3	0.1
COc1cc2c(cc1NC(=O)C(C)Sc1cccc[n+]1[O-])oc1ccccc12 (stereo unspecified)	0.9	7.4	-2.7	40.0	23.4	99.1*
CS(=O)(=O)c1ccc2nc(NC(=O)c3ccc(S(=O)(=O)NCC4CCCO4)cc3)sc2c1 (stereo unspecified)	5.4*	0.3	4.0	-14.0	1.6	0.0
COc1ccc(Br)cc1/C(C)=N/NC1=NCCN1	-2.3	-3.1	3.0	2.1	-3.8	38.8
O=C(CSc1nnnn1C1CCCCC1)Nc1ccc2c(c1)OCO2	-1.0	4.2	2.4	4.2	-3.6	19.8
